Our source for the growth values is PubChem BioAssay (NCI).

Some test systems named below: BT-549 breast; MDA-MB-435 melanoma; SW-620 colon; MCF7 breast; HCT-116 colon; HCC-2998 colon; KM12 colon.
What all share (assay): NCI-60 one-dose screen, 48 h (100 = growth as untreated, 0 = no growth, -100 = all killed)
What all share (conditions): 10 µM unless noted

Each structure is given as a SMILES string. About 83,000 compounds went through this panel and 20% of them were active in at least one assay; those are over-represented in the sample as a whole.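 Note: values are percent growth. 100 is the growth of untreated cells, values between 100 and 0 indicate rising inhibition; between -100 and 0 indicates cell death.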 Values without a mark were called inactive. The source made the active and inactive calls. Rule for the calls: active = growth percent below 10; inactive = the rest.

Turning to `CN1CCN(C(=O)[C@@]2(C)CC[C@]3(C)CC[C@]4(C)C(=CC[C@@H]5[C@@]6(C)CC[C@H](OC(=O)c7cccnc7)C(C)(C)[C@@H]6CC[C@]54C)[C@@H]3C2)CC1`, the growth in the test on BT-549 breast is 73.8%; with MDA-MB-435 melanoma it was 45.4%; in the test on SW-620 colon it was -35.5% (active); in the test on MCF7 breast it was 19.1%; in the test on HCT-116 colon, 51.7%; in the test with HCC-2998 colon, 97.3%. In addition, the growth in the test on KM12 colon is 53.2%.
In the case of `Cc1c(Cl)cccc1NC(=O)c1sc2nc3c(cc2c1N)CCCCCC3`, the growth in the test on BT-549 breast was 11.2%; in the test with MDA-MB-435 melanoma, -19.5% (active); in the test on SW-620 colon, 21.4%; in the test with MCF7 breast, 15.1%; with HCT-116 colon, 5.07% (active); with HCC-2998 colon it was 52.2%. Besides, the growth with KM12 colon is 19.1%.
For `O=C1Nc2ccc(Br)cc2/C1=N\N=C/c1cn(Cc2ccccc2)c2ccccc12`, the growth was 105% in the test on BT-549 breast; 105% with MDA-MB-435 melanoma; 99% with SW-620 colon; 83.2% in the test on MCF7 breast; 93.7% with HCT-116 colon; 106% in the test with HCC-2998 colon. The growth in the test with KM12 colon is 96.2%.
`Nc1ccc(C2=NN(C(=O)c3cc(-c4ccc(Cl)cc4)nc4ccccc34)C(c3ccccc3)C2)cc1` (configuration not stated): the growth in the test on BT-549 breast is 35.1%; with MDA-MB-435 melanoma, -24.3% (active); in the test with SW-620 colon, 22.5%; in the test with MCF7 breast, 12.7%; in the test with HCT-116 colon it was 24.7%; in the test on HCC-2998 colon, 59.6%. In addition, the growth in the test with KM12 colon is 24.5%.
With `COc1ccc(-c2cc(-c3nnc(SCC(=O)Nc4ccc(C(C)=O)cc4)o3)c3ccccc3n2)cc1`, the growth was 14.8% in the test with BT-549 breast; 11.5% in the test with MDA-MB-435 melanoma; 5.51% (active) in the test on SW-620 colon; -15.7% (active) in the test with MCF7 breast; -26.9% (active) in the test with HCT-116 colon; 96.5% with HCC-2998 colon. In the test on KM12 colon, the growth is 39.2%.
As to `O=C1C(=O)c2c(nc3ccc(C(F)(F)F)cn23)-c2ccccc21`, the growth in the test on BT-549 breast is -85.2% (active); with MDA-MB-435 melanoma, -84.4% (active); in the test with SW-620 colon, -60.4% (active); in the test on MCF7 breast it was -55.5% (active); in the test with HCT-116 colon, -74.9% (active); in the test with HCC-2998 colon, -90.4% (active). The growth in the test on KM12 colon is -61.7% (active).
For the compound `OCCNc1nc(NCCO)nc(Nc2ccc(C3=NN(c4cc(Cl)cc(Cl)c4)C(c4ccc(Cl)cc4)C3)cc2)n1` (configuration not stated), the growth is 52.1% in the test on BT-549 breast; -15.8% (active) in the test on MDA-MB-435 melanoma; 23.4% with SW-620 colon; 3.94% (active) in the test with MCF7 breast; 4.84% (active) in the test with HCT-116 colon; 27.1% in the test on HCC-2998 colon. Also, in the test on KM12 colon, the growth is 19.3%.
In the case of `COc1ccc(-c2nc(C#N)c(NCC(c3ccc(Cl)cc3)N3CCCCC3)o2)cc1` (configuration not stated), the growth is 106% with BT-549 breast; 77.1% in the test on MDA-MB-435 melanoma; 97.5% in the test on SW-620 colon; 80.6% in the test with MCF7 breast; 80.5% in the test on HCT-116 colon; 107% in the test with HCC-2998 colon. In the test with KM12 colon, the growth was 84.9%.
Take `NCCCn1c2c(c3cc(-c4ccn[nH]4)ccc3c1=O)C(=O)c1ccccc1-2`: the growth in the test with BT-549 breast is 77.3%; with MDA-MB-435 melanoma it was 63%; in the test on SW-620 colon, 24.6%; in the test on MCF7 breast, 13%; in the test with HCT-116 colon it was 19.1%; with HCC-2998 colon it was 60.6%. Further, in the test with KM12 colon, the growth is 38.7%.
On to `Fc1ccc(N/N=C/c2ccc(-n3cccn3)cc2)cc1`, for which the growth is 92.2% in the test on BT-549 breast; 95.2% in the test with MDA-MB-435 melanoma; 79.6% with SW-620 colon; 77% in the test on MCF7 breast; 91.9% in the test with HCT-116 colon; 97.5% with HCC-2998 colon. Further, the growth in the test with KM12 colon is 80.1%.
Take `CCOC(=O)C1CCN(S(=O)(=O)/N=C2/NC(=O)NC2=C(Cl)Cl)CC1`: the growth in the test on BT-549 breast is -9.2% (active); with MDA-MB-435 melanoma, -7.61% (active); with SW-620 colon it was -63.9% (active); in the test with MCF7 breast it was 16.4%; in the test on HCT-116 colon it was 9.4% (active); in the test with HCC-2998 colon, -10.1% (active). Further, in the test with KM12 colon, the growth was 12.8%.
For the compound `Oc1ccccc1-c1nc2c3ccccc3c3ccccc3c2o1`, the growth is 103% in the test with BT-549 breast; 99.3% with MDA-MB-435 melanoma; 68.4% in the test on SW-620 colon; 62.4% with MCF7 breast; 80.7% in the test on HCT-116 colon; 103% with HCC-2998 colon. In addition, the growth with KM12 colon was 93.3%.
Turning to `C#C[C@@]1(O)[C@@H](CO)O[C@@H](n2cc(Cl)c3c(N)ccnc32)[C@@H]1O`, the growth in the test with BT-549 breast was 89.9%; in the test on MDA-MB-435 melanoma, 75.6%; with SW-620 colon, 54.8%; with MCF7 breast, 36.7%; in the test with HCT-116 colon it was 4.67% (active); in the test on HCC-2998 colon it was 85.4%. Also, the growth in the test on KM12 colon is 69.9%.
In the case of `COc1ccc(C(=S)c2cc(OC)c(OC)c(OC)c2)cc1OC(=O)CCl`, the growth in the test on BT-549 breast was 12.1%; in the test with MDA-MB-435 melanoma, -8.11% (active); in the test with SW-620 colon, 29.5%; in the test with MCF7 breast, 15%; in the test with HCT-116 colon it was 9.73% (active); in the test on HCC-2998 colon, 31.2%. Moreover, the growth with KM12 colon was 13.9%.
Consider `C=C1C(=O)O[C@H]2[C@H]1CC/C(C=Nc1c(N)cc(C(F)(F)F)cc1Br)=C\CC[C@@]1(C)O[C@@H]21`, for which the growth was -22.6% (active) with BT-549 breast; 4.47% (active) in the test on MDA-MB-435 melanoma; -63.1% (active) with SW-620 colon; -2.09% (active) with MCF7 breast; -80.6% (active) with HCT-116 colon; 34.2% in the test on HCC-2998 colon. Besides, in the test on KM12 colon, the growth was 30%.
For the compound `CCCCCOC(=O)c1ccccc1O`, the growth with BT-549 breast is 93.4%; in the test on MDA-MB-435 melanoma, 102%; in the test with SW-620 colon it was 105%; in the test on MCF7 breast it was 87.6%; in the test with HCT-116 colon, 98.9%; in the test with HCC-2998 colon, 109%. In addition, the growth with KM12 colon is 105%.
